KDM5B inh = KDM5B demethylase inhibition; Q9UGL1; KDM5B demethylase, FDH-coupled NADH fluorescence (FDH is formaldehyde dehydrogenase); Potency, µM (doses to about 57.7 µM), actives largely listed as inhibitors; hit rate 2.6% among 220,000; AID 1347165; active = well fitted inhibition curve with a large enough effect; note: nearly all actives have a fitted effect of over 70% in size
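KDM5BΔAP (200 nM final) in 50 mM HEPES pH 7.5, 0.01% Tween-20 was preincubated 10 min at RT with compound over a concentration range. Substrate mix (H3K4me3 12.5 µM, α-KG 25 µM, Fe²⁺, ascorbate, NAD⁺, FDH) was added, and NADH fluorescence change over 30 min gave dose-response curves.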
Large screens that a line does not name were inactive. The entries come from a sample that favours hits as a whole.

CCCC(=O)NCCc1cccc(F)c1	none
COc1ccccc1-c1cc(-c2cccnc2)c2cncn2c1	KDM5B inh 40µM
COc1ccc(-c2cc(=O)n3[nH]c(C(F)(F)F)nc3n2)cc1	none
COCCOc1ccc(S(=O)(=O)N(C)C(C)(C)C(=O)OC)cc1	none
O=C(COC(=O)C1CCN(c2ccc(C(F)(F)F)cn2)CC1)Nc1ccc(C(F)(F)F)cc1	none
Cc1ccc(-c2cn3c(n2)CO[C@@H](CNC(=O)c2ccccc2)C3)cc1	KDM5B inh 32µM
O=C(CSc1nc2cc(S(=O)(=O)N3CCOCC3)ccc2o1)N1CCOCC1	none
CC(C)CC1NC(=O)N(Cc2coc(-c3ccccc3)n2)C1=O (centres undefined)	none
COc1cccc(-c2noc(-c3ccc(-c4ccc(O)cc4)nc3)n2)c1OC	none
COCCNC(=O)c1nc(-c2cccc(C(F)(F)F)c2)c2ccccn12	KDM5B inh 16µM
O=C(Nc1oc2ccc(Cl)cc2c(=O)c1-c1ccccc1)c1cccc([N+](=O)[O-])c1	none
COc1ccc(CC(=O)OCCCC(=O)c2ccc(F)cc2)cc1	none
COC(=O)c1ccc(C2Sc3ccccc3NC3=C2C(=O)c2ccccc23)cc1 (centres undefined)	none
COc1ccc(NC(=O)N2CCCC(c3noc(COc4ccccc4)n3)C2)c(C)c1 (centres undefined)	none
O=C(O)c1ccc(CN2CCC(CO)CC2)cc1	none
CC(C)CNC(=O)N1CCCC(c2noc(COc3ccccc3)n2)C1 (centres undefined)	none
CCOC(=O)c1noc2nc(C)n(CC(=O)Nc3cc(OC)ccc3OC)c(=O)c12	none
Fc1ccc2nc(CO[C@H]3CN(Cc4ccc5ccccc5n4)C[C@H]3F)[nH]c2c1	KDM5B inh 35µM
O=C(Cc1cccs1)N1CCC(Nc2cccnc2)C1 (centres undefined)	none
O=C(Nc1ccccc1)C1(CCO)CCN(Cc2ccccc2)C1 (centres undefined)	none
CCN(Cc1nc(COC)no1)Cc1cn[nH]c1-c1ccc(F)cc1	none
COc1cc(NC(=O)Cn2nc(-c3ccccc3)c3c(c2=O)CCCC3)cc(OC)c1	none
CC(C)c1noc(-c2ccn3c(CNC(=O)c4cccc(N(C)C)c4)nnc3c2)n1	KDM5B inh 28µM
O=C(NCCc1ccccc1)OCc1ccccc1	none
COc1ccc(CNC(=O)C=C(C)C)cc1	none
Cc1ccc(-c2noc([C@@H]3Cc4nc[nH]c4CN3Cc3ccc(F)cc3)n2)cc1	none
CCc1ccc(-c2nc3ccccc3c(C(=O)O)c2C)cc1	none
CN1CCCCCCN(S(=O)(=O)c2cccs2)CCC1=O	none
O=S(=O)(N[C@H]1CO[C@H]2[C@@H]1OC[C@@H]2Nc1nccc(-c2ccc3c(c2)OCO3)n1)c1ccc2ccccc2c1	KDM5B inh 28.2µM
COc1ccc(CN[C@H]2[C@H](O)[C@H](O)C[C@@H]2c2cccnc2)cc1	none
CCOc1cc(=O)n2c(c1C(=O)NC1CCc3ccccc31)CCCCC2 (centres undefined)	none
Fc1ccc(Oc2nc3ccccc3s2)c(Br)c1	none
COc1cccc(S(=O)(=O)Nc2c(NC3CCCCC3)c3ccccc3oc2=O)c1	none
C=CCc1c(C)nc(Nc2nc(C)c3cc(CC)ccc3n2)[nH]c1=O	none
COc1ccc(Cl)cc1C(=O)N1CCC2(CC1)NC(=O)N(c1cccc(F)c1)N2	none
CC(C)(C)CN1CCNc2cc(Nc3cccnc3)ncc2C1	none
C/C=C/Cn1c(SCC(N)=O)nc2c1c(=O)[nH]c(=O)n2C	none
COc1ccccc1OCCNC(=O)c1ccc(Cn2ccn3nc4c(c3c2=O)CCCC4)cc1	KDM5B inh 25µM
CCn1nc(CC(C)C)cc1C(=O)N1CCN(S(=O)(=O)CC)CC1	none
COc1ccc(CNC(=O)Nc2ccc(Cl)cc2C)cn1	none
Cc1ccc2[nH]cc(C(C(=O)O)N3CCN(Cc4cccc5ccccc45)CC3)c2c1 (centres undefined)	none
O=C(CCC(=O)c1cccs1)NCCC(=O)Nc1ccc(F)c(Cl)c1	none
Cc1ccc(CNC(=O)c2noc(-c3ccc4c(c3)OCO4)n2)cc1	KDM5B inh 35µM
CCO[C@H]1CN(C(=O)c2cnn(Cc3ccccc3)c2)C[C@@H]1O	none
O=C1CCCC2=C1C(c1ccc(OCc3ccccc3)cc1)c1c([nH]n(-c3ccccc3)c1=O)N2 (centres undefined)	none
Cc1ccc(C(=O)N[C@H]2CO[C@H]3[C@@H]2OC[C@@H]3Nc2nccc(-c3ccc4c(c3)OCO4)n2)cc1	KDM5B inh 28.2µM
Cn1ncc(N2CCC(NC(=O)c3ccc4c(c3)OCO4)CC2)cc1=O	none
CCCCN(Cc1ccccc1)c1ccc(NS(=O)(=O)c2ccc(C(C)(C)C)cc2)cc1C(=O)O	none
Cc1ccc(-n2nc(N3CCCN(S(=O)(=O)c4cccc5nsnc45)CC3)ccc2=O)cc1	none
Cc1cc(C(=O)NCc2ccc(F)cc2)c2c(C3CCNC3)noc2n1 (centres undefined)	none
COc1ccc2[nH]c(=O)c(CCC(=O)NCCN3CCCCCC3)cc2c1	KDM5B inh 28µM
CCC(=O)Nc1ccc(C(C)NCc2ccsc2)cc1 (centres undefined)	none
Cc1cc(F)cc(CN2CCc3nc(C(=O)NCC4CC4)oc3CC2)c1	none
Nc1ccc(Sc2ccccc2Cl)cc1	none
O=C(CCC1CCCC1)N1CCN(C(=O)c2cc(=O)[nH]c3ccccc23)CC1	none
COCCNC(=O)c1ccc(OC2CCN(C(=O)[C@@H](C)N)CC2)c(Cl)c1	none
COC(=O)c1ccc(NC(=O)CCCc2cccs2)cc1	none
O=C(CN1CCN(Cc2cccc(Cl)c2)C1=O)NCc1ccc(F)cc1	none
O=C(Cc1ccc(F)cc1)N(Cc1cccc2[nH]ccc12)C1CC1	none
CN1CCC(Nc2ncc(C(C)(C)C(=O)O)c(N3CCOCC3)n2)CC1	none
Cc1cccc(CN2CCc3ncc(C(=O)NCCN4CCNC4=O)n3CC2)c1	none
O=C(Nn1cnc2ccccc2c1=O)C1CCCC1	none
Cc1noc2c(-c3cn[nH]c3)cc(-c3ccccc3)nc12	none
COc1ccc(OCCSC2=NCC(C)(C)CN2)cc1	none
Cc1ccc(-c2c(C)sc(NC(=O)CC3(CC(=O)O)CCCC3)c2C(N)=O)cc1C	none
COCc1nc2nccc(-c3cc(OC)c(OC)c(OC)c3)n2n1	none
CC(=O)NC(O)C(=O)c1ccc(C)cc1 (centres undefined)	none
O=C(NCc1cccnc1)[C@@H]1C[C@@H](O)CN1C1CCN(C(=O)c2ccsc2)CC1	none
O=C(Nc1cccc(C(F)(F)F)c1)c1nc2ccccc2nc1N1CCCC1	none
O=C(NCCO)c1ccc(-c2ncc3cnc(C4=CCOCC4)cn23)cc1	KDM5B inh 32µM
CC(C)CCNC(=O)c1ccc2c(Cl)c3c(nc2c1)CCCC3	none
CCn1cc(S(=O)(=O)NCC2Cn3cccc3CN2Cc2ccccc2)cn1 (centres undefined)	KDM5B inh 28µM
CCn1nc(CC(C)C)cc1C(=O)N1C[C@@H](NC(C)=O)[C@H](C(C)C)C1	KDM5B inh 35µM
Cn1nccc1C(=O)NCc1ccc2c(c1)CCN2C(=O)c1ccccc1	none
CCCCN(CC)Cc1c(C)[nH]c2ccc(Br)cc2c1=O	none
NC(=S)NNC(=S)NCc1ccccc1	none
C[S+](=O)([O-])c1ccc(-c2nccc3c(=O)cc(-c4ccncc4)oc23)cc1	KDM5B inh 32µM
COc1cccc(CNC2(Cc3cc(COc4ccccc4)on3)COC2)c1	none
Cc1ccoc1C(=O)NCc1ccc(COCC(F)(F)F)cc1	none
N#CCNC(=O)c1ccc2c(c1)OCCCO2	none
CCCC(=O)Nc1ccc(CNCc2ccc(Br)cc2)cc1	none
O=C(Cn1nc(C(=O)O)c2ccccc2c1=O)Nc1ccccc1Cc1ccccc1	none

From PubChem BioAssay
